Assay outcomes: PubChem BioAssay, National Center for Advancing Translational Sciences (NCATS)
This is a sample that favours compounds with a hit; in the whole collection about 7.2% have one here.
FMDV antiviral: High Throughput Screening for Foot and Mouth Disease Virus Antivirals; Potency, µM (highest dose often 57.9 µM), without a hit: at the top dose activity change, negative = inhibition, hits mostly inhibitors; FMDV antiviral cell-based qHTS; actives 1.2% (n = 410,000); AID 1159524, 2015; calls by dose curve; tested in HEK293T cells; also: read-out not given here; nearly all actives have a fitted effect of over 45% in size
Sm TGR inh: qHTS Assay for the Inhibitors of Schistosoma Mansoni Peroxiredoxins; Schistosoma mansoni thioredoxin glutathione reductase (TGR), Q962Y6; purified TGR, DTNB reduction, TNB absorbance 405 nm; Potency, µM (top dose mostly 114 µM), for inactives: at the top dose activity change, negative = inhibition, most hits filed as inhibitors; actives 3% (n = 360,000); also: nearly all actives have a fitted effect of over 60% in size
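TGR 20 nM + NADPH 100 uM (dispensed conc.), cpd preinc 15 min RT; start with NADPH (500 uM addition) then DTNB (15 mM addition). Kinetic TNB absorbance, 405 nm filter. Four-parameter Hill fit across titration.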
RE007 growth inh: qHTS Assay for Inhibitors of the HIV-1 protein Vpr. AID 651644, 2012. Potency, µM (top dose mostly 92.2 µM), for inactives: at the top dose activity change, negative = less growth, most hits filed as inhibitors. S. pombe RE007 Vpr strain, BacTiter-Glo ATP luminescence, 24 h. actives 0.21% (n = 360,000); active = well fitted falling curve with a large enough effect; inconclusive = small, poorly fitted or top-dose-only effect; inactive = no such curve, though single readings can be large or run the other way; also: nearly all actives have a fitted effect of over 50% in size
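Fission yeast RE007 carrying one integrated HIV-1 vpr copy, seeded at OD 0.01 in PMG+AL medium with 23 nL pinned compound. Grown 24 h at 30 degrees; viability read by BacTiter-Glo luminescence after 5 min.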
MARV entry inh: qHTS for inhibitors of binding or entry into cells for Marburg Virus; Marburg virus pseudotyped entry inhibition, cell reporter; Potency, µM (titrated, usually from 37.8 µM), for the others: at the top dose activity change, negative = inhibition, actives largely listed as inhibitors; actives 1.8% (n = 300,000); AID 540276, 2011; calls by dose curve; tested in HEK293 cells
HCV inhibitor: qHTS Assay for Inhibitors of Hepatitis C Virus (HCV). Huh7.5.1 HCVcc-Cre infection, luciferase reporter, 44 h. Potency, µM (top dose mostly 41.8 µM), without a hit: top-dose activity change, negative = inhibition, actives largely listed as inhibitors. actives 3.4% (n = 340,000)
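Seed cells (1,000/well) for 4 h; treat with compound and infect with HCVcc-Cre, moi about 0.5. Incubate 44 h, then detect luciferase activity.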
LASV entry inh: qHTS for Inhibitors of binding or entry into cells for Lassa Virus; Lassa virus pseudotype entry inhibition, cell reporter; AID 540256, 2011; Potency, µM (highest dose often 37.9 µM), inactives show at the highest dose activity change, negative = inhibition, usual class: inhibitors; actives 1.2% (n = 300,000); calls by dose curve; tested in HEK293 cells; also: nearly all actives have a fitted effect of over 50% in size
* = called active by the depositor; ? = inconclusive; nt = no result given; [ ] = remark or other dose. Unless noted, calls follow the shape of the dose curve; as a rule, active = well fitted curve in the direction sought with a large enough effect; inconclusive = small, poorly fitted or top-dose-only effect, or another doubt; inactive = no such curve, though single readings can be large; an effect the other way counts as inactive or inconclusive. % is scaled to controls: 0 for no effect and ±100 for the full control effect; potency is read from the fitted curve at half-maximal effect.

SMILES	FMDV antiviral	Sm TGR inh	RE007 growth inh	MARV entry inh	HCV inhibitor	LASV entry inh
Cc1ccc(S(=O)(=O)NCCc2nnc3ccc(SCC(=O)Nc4c(C)cc(C)cc4C)nn23)cc1	-12%	0%	nt	nt	nt	-5%[46.1 µM]
CN(c1ccc(Cl)cc1)c1cc(=O)n(C)c2ccccc12	?	4%	?	-15%	10µM*	?
CS(=O)(=O)N(CC(=O)NCc1ccco1)Cc1ccc(Cl)cc1	-15%	11µM*	-19%	17%	9%	-1%
CN(C)c1nc(F)c(F)c(S(=O)(=O)c2ccccc2)c1F	28%	40µM*	13%	?	-31%	?
COc1ccc(CN2CC(=O)N(c3ccc(Cl)cc3)C2=S)cc1OC	-15%	-13%	11%	0%[46.1 µM]	-29%	0%[46.1 µM]
CCSc1nc(-c2cccs2)nc2ccccc12	?	7%	-16%	-8%[46.1 µM]	4µM*	13%
CCOc1ccc(CNC(=O)c2ccc3c(c2)sc2nc(-c4ccccc4)cn23)cc1	31%	2%	nt	nt	nt	27%[46.1 µM]
COc1cccc(C2N(c3ccc(Cl)cc3)C(=O)C3CCCN32)c1 (centres undefined)	9%	-3%	-4%	nt	-3%	nt
CCc1ccc(NC(=O)COC(=O)C2(c3ccc(Cl)cc3)CCCC2)cc1	20µM*	-7%	3%	24%	?	1%
CC1(C)CC(=O)c2cc(-c3nc(-c4ccc(Cl)cc4)cs3)c(=O)[nH]c2C1	-5%	8%	nt	-10%[46.1 µM]	nt	15%[46.1 µM]
CCn1c2ccccc2c2cc(CN3CCN(Cc4ccc(Br)cc4)CC3)ccc21	-28%	2%	nt	nt	nt	?
CC(=O)Nc1ccc(C(=O)/C=C/c2ccco2)cc1	41%	8.9µM*	-28%	-6%	36%	-8%
C[C@H]1O[C@@H](n2cc(F)c(=O)[nH]c2=O)[C@H](O)[C@H]1O	nt	nt	nt	4%	nt	-29%
Cn1c2c(c(=O)n(C)c1=O)C(C(F)(F)F)(C(F)(F)F)N=C(c1ccc(Cl)cc1)N2	2.2µM*	-6%	-12%	1µM*	1.6µM*	2.8µM*
Cc1noc(C)c1C(=O)Nc1sc(C)c(-c2ccccc2)c1C#N	28µM*	-1%	-7%	-1%	3%	14%
CCOC(=O)Cc1csc(NC(=O)COc2ccc(N(C)S(=O)(=O)c3cccs3)cc2)n1	25µM*	2%[11.4 µM]	-7%	?	?	-28%
COCc1nnc(NC(=O)c2sc3ccccc3c2Cl)s1	27%	-2%	?	10%	4%	-19%
COc1ccc(CCNC(=O)c2cc(-c3ccc(Cl)cc3)on2)cc1OC	8%	0%	nt	-9%[46.1 µM]	nt	?
CN(C)c1ccc(/C=N/Nc2nncc3ccccc23)cc1	7.9µM*	?	-8%	?	-23%	?
Cn1c(=N)n(CC(=O)c2ccc(Br)s2)c2ccccc21	20%	-25%	-11%	?	?	?
CCCCc1c(-c2ccccc2F)ncn1CCc1ccccc1OC	?	nt	-34%	nt	nt	nt
Clc1ccc(SCCCCN2CCNCC2)cc1	-1%	6%	-8%	?	?	?
CCS(=O)(=O)C1=NN2C(=N)/C(=C\c3ccc(OS(=O)(=O)c4ccccc4)cc3)C(=O)N=C2S1	-11%	45µM*	0%	nt	21%	nt
COc1ccc(C(=O)O/N=C(/C)c2cccs2)cc1	?	1%	40µM*	-22%[46.1 µM]	20%	-4%
Cc1cc(C)cc(N2C(=O)CS(=O)(=O)C23C(=O)N(Cc2ccc(F)cc2)c2ccc(C)cc23)c1 (centres undefined)	-7%	-11%	nt	nt	nt	?
SMILES	FMDV antiviral	Sm TGR inh	RE007 growth inh	MARV entry inh	HCV inhibitor	LASV entry inh
O=C(C[n+]1ccccc1)Nc1ccccc1Br	-7%	0.1µM*	-11%	?	11%	14%
COc1ccc(/C(N)=N/OC(=O)c2ccc3c(c2)OCO3)cc1OC	nt	10%	-4%	?	8.9µM*	?
CCNc1oc(-c2ccc(OC)cc2)nc1S(=O)(=O)c1ccc(Br)cc1	14%	-29%	-8%	-1%	2%	?
COc1ccc(CN(C(=O)Nc2ccccc2)c2ccccn2)cc1OC	19%	2%	nt	3%[46.1 µM]	nt	0%[46.1 µM]
CS(=O)(=O)N1CCc2cc(-c3csc(NCC4CCCO4)n3)ccc21 (centres undefined)	nt	16%	6%	-3%	-29%	-1%
COc1cccc(NC2=C(C#N)C(=O)NC(c3cccc(OC)c3O)S2)c1 (centres undefined)	15%	7.9µM*	9%	nt	11%	nt
CC1=CC(=C(C#N)c2nc3ccccc3s2)C=C(C)N1CC1CCCO1 (centres undefined)	10%	-1%	-13%	?	11µM*	23%
CN(C)CCN(C)Cc1c2ccccc2c(CN(C)CCN(C)C)c2ccccc12	-5%	-10%	-9%	?	4µM*	?
COc1ccc(-c2noc(N3CCC(C(=O)NC(C)c4ccccc4)CC3)n2)cc1 (centres undefined)	?	11%	-4%	nt	?	nt
CCN1CCN(C2=C(NS(=O)(=O)c3ccccc3)C(=O)c3ccccc3C2=O)CC1	?	?	-29%	nt	11µM*	nt
COc1ccc(Cl)c(S(=O)(=O)N2CCCC2)c1	-17%	-3%	-13%	-8%	-5%	9%
COc1ccc(NC(=S)NC(NC(=O)CCl)C(Cl)(Cl)Cl)c([N+](=O)[O-])c1 (centres undefined)	-30%	2.8µM*	-3%	nt	?	nt
COc1ccc(C(C)=O)c(Oc2nc(CN3CCOCC3)nc3scc(-c4cccs4)c23)c1	-19%	-16%	-2%	1%	?	-8%
COc1cccc(C2CC(c3cccc(NS(C)(=O)=O)c3)=NN2C(=O)c2ccccc2)c1OC (centres undefined)	-18%	0%	-21%	?	?	14µM*
O=C(CSc1nc2ccccc2c(=O)n1Cc1ccco1)NCCN1C(=O)CSC1=O	-12%	13%	7%	-2%[46.1 µM]	10µM*	-12%
COCCNc1cc(C)nc2c(-c3ccccc3OC)c(C)nn12	-22%	-14%	5%	0%	?	19%
COc1ccc(Cl)cc1NC(=S)N(CCCN1CCOCC1)Cc1cn(C)c2ccccc12	-8%	-8%	-15%	?	10µM*	-14%
CCOC(=O)c1ccccc1NC(=O)N(C(C)C)C1CCN(C(C)=O)CC1	0%	3%	nt	-4%[46.1 µM]	nt	-3%[46.1 µM]
Cc1ccc2c(c1)N(Cc1cccc(F)c1)C(=O)C(C)O2 (centres undefined)	2%	4%	-11%	nt	2%	nt
COc1ccc(NC(=S)NC(NC(=O)c2ccccc2Cl)C(Cl)(Cl)Cl)c([N+](=O)[O-])c1 (centres undefined)	nt	-3%	4%	?	?	-23%
CCn1cc(S(=O)(=O)c2ccccc2)c(=O)c2cc(F)c(N3CCCC3)cc21	-20%	-4%	nt	nt	nt	-18%[46.1 µM]
CCC(CCC(C)C1CCC2C3CCC4CC(O)CC[C@@]4(C)C3CC[C@@]12C)C(C)C (some centres undefined)	-16%	nt	nt	nt	nt	nt
